{
  "source": "PubChem BioAssay AID624300",
  "about": "(Southern Research Specialized Biocontainment Screening …, 2012)",
  "note": "Hit rate of the full screen: of about 2,400 compounds, about 360 (15%) were called active.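 The calls were made as follows: active = viability falls under 70% at one or more tested concentrations, taken as toxicity; inactive = viability stays over 70% at every dose.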 Only a sample is shown. Measured potencies and affinities stand elsewhere.",
  "data": [
    {"assay": "HeLa cell cytotoxicity, dose response, cytotoxicity control for MgcRacGAP inhibitor project (AID 624300)", "settings": "CellTiter-Glo luminescence, 24 h; series mostly up to 100 µM", "values": [
      {"smiles": "Oc1ccccc1/C=N/n1c(-c2ccccc2)n[nH]c1=S", "outcome": "inactive"},
      {"smiles": "O=[N+]([O-])c1cccc(/C=N/n2c(-c3cccnc3)n[nH]c2=S)c1", "outcome": "inactive"},
      {"smiles": "CCN(c1ccccc1)S(=O)(=O)c1ccc(OC)c(NC(=O)CNCCc2ccccc2)c1", "outcome": "inactive"},
      {"smiles": "CCOC(=O)CCNC(C)C1COc2ccccc2O1", "note": "(configuration not stated)", "outcome": "inactive"},
      {"smiles": "O=C(COC(=O)c1c2c(nc3ccccc13)/C(=C/c1ccco1)CC2)NC1CCCC1", "outcome": "inactive"},
      {"smiles": "COC(C(=O)N/N=C(\\C)CC(=O)Nc1ccc(N(C)C)cc1)c1ccccc1", "note": "(configuration not stated)", "outcome": "inactive"},
      {"smiles": "CC(C)c1ccc(NC(=O)CNCC(c2ccccc2)N(C)C)cc1", "note": "(configuration not stated)", "outcome": "inactive"},
      {"smiles": "COc1cc(N=Nc2c(C)n(C)n(-c3ccccc3)c2=O)ccc1N", "outcome": "inactive"},
      {"smiles": "Oc1ccc(/C=N/N=C/c2ccc(O)cc2)cc1", "outcome": "inactive"},
      {"smiles": "COc1cccc(OC)c1OCCCCN1CCCC1", "outcome": "inactive"},
      {"smiles": "Cc1cccn2c(NCc3ccc4c(c3)OCO4)c(-c3ccc(O)cc3)nc12", "outcome": "inactive"},
      {"smiles": "C/C(CC(=O)Nc1ccc(N(C)C)cc1)=N\\NC(=O)c1ccc([N+](=O)[O-])cc1Cl", "outcome": "inactive"},
      {"smiles": "Cc1cc(/C=C(\\C#N)C(=O)N2CCCCC2)cc(C)c1O", "outcome": "inactive"},
      {"smiles": "COc1ccc(N2C(=O)CC(Nc3ccc(N4CCOCC4)cc3)C2=O)c(OC)c1", "note": "(configuration not stated)", "outcome": "inactive"},
      {"smiles": "CN1C=CC(=CC=C2C=CC(=O)C=C2)C=C1", "outcome": "inactive"},
      {"smiles": "COc1cc(/C=C/C(=O)OC(C)C(=O)Nc2c(C)n(C)n(-c3ccccc3)c2=O)ccc1O", "note": "(configuration not stated)", "outcome": "inactive"},
      {"smiles": "COc1cc(/C=N/NC(=O)c2nnn(-c3nonc3N)c2C(C)C)ccc1O", "outcome": "inactive"},
      {"smiles": "CCN1CCN(CCOc2ccc(Br)cc2C)CC1", "outcome": "inactive"},
      {"smiles": "COc1ccc(-c2cn[nH]c2-c2ccc(O)cc2O)cc1", "outcome": "inactive"},
      {"smiles": "COc1ccccc1-c1cn[nH]c1-c1ccc(O)cc1O", "outcome": "inactive"},
      {"smiles": "CN1CCN(Cc2coc3c(Cl)cc(Cl)cc3c2=O)CC1", "outcome": "inactive"},
      {"smiles": "CN1C(=O)C2C(c3ccc(N(C)C)cc3)=NN(Cc3ccccc3)C2C1=O", "note": "(configuration not stated)", "outcome": "inactive"},
      {"smiles": "CC(C(=O)Nc1ccc2c(c1)OCO2)N1CCN(C)CC1", "note": "(configuration not stated)", "outcome": "inactive"},
      {"smiles": "CCN(CC)CCCNCC(=O)Nc1cc(C)on1", "outcome": "inactive"},
      {"smiles": "CCN(CC)CCn1c2ccccc2c(=O)c2c(O)ccc(O)c21", "outcome": "inactive"},
      {"smiles": "COc1ccc(-n2c(=O)c3c4c(sc3n3c(=S)[nH]nc23)CCCC4)cc1", "outcome": "inactive"},
      {"smiles": "c1cc2c(cc1CNc1ccc(N3CCOCC3)cc1)OCO2", "outcome": "inactive"},
      {"smiles": "COc1cc(/C=N/n2c(C3CCCCC3)n[nH]c2=S)ccc1O", "outcome": "inactive"},
      {"smiles": "CN1CCN(/N=C/c2nc(-c3ccc(Cl)cc3)n3ccccc23)CC1", "outcome": "inactive"},
      {"smiles": "Oc1ccc(N2CCN(C(c3cccs3)c3nnnn3CCc3ccccc3)CC2)cc1", "note": "(configuration not stated)", "outcome": "inactive"},
      {"smiles": "Cc1ccc(NC(=O)CCC(=O)N/N=C/c2ccc(O)cc2)cc1", "outcome": "inactive"},
      {"smiles": "Cn1cccc1CC(=O)N/N=C/C=C/c1ccco1", "outcome": "inactive"},
      {"smiles": "Cc1ccc(Nc2n[nH]c(=S)s2)c(C)c1", "outcome": "inactive"},
      {"smiles": "O=C(CNC1CC1)Nc1cc(C(F)(F)F)ccc1Cl", "outcome": "inactive"},
      {"smiles": "CCC1=NN2C(=N)/C(=C\\c3ccc(SCc4ccco4)o3)C(=O)N=C2S1", "outcome": "inactive"},
      {"smiles": "O=C(COc1ccccc1[N+](=O)[O-])N/N=C/c1ccc(O)cc1", "outcome": "inactive"},
      {"smiles": "CCOc1cc(/C=N/NC(=O)c2ccccc2OCc2ccc(F)cc2)ccc1O", "outcome": "inactive"},
      {"smiles": "O=C(N/N=C/c1ccc(O)c(O)c1)c1cccc(S(=O)(=O)N2CCCCC2)c1", "outcome": "inactive"},
      {"smiles": "CC(=O)Nc1ccc(OC(=O)c2cc3ccccc3oc2=O)cc1", "outcome": "inactive"},
      {"smiles": "CCOC(=O)Nc1ccc(OC(=O)Oc2ccc(NC(=O)OCC)cc2)cc1", "outcome": "inactive"},
      {"smiles": "C=CCc1cc(C=Nc2ccc(N3CCOCC3)cc2)cc(OCC)c1O", "outcome": "inactive"},
      {"smiles": "CCc1nnc(N/N=C/c2c(C)[nH]c3ccccc23)n1N", "outcome": "inactive"},
      {"smiles": "CCN1CCN(C(C)C(=O)NC2CCCCC2)CC1", "note": "(configuration not stated)", "outcome": "inactive"},
      {"smiles": "C/C(=N/Nc1ccc(C(=O)O)cc1)c1ccc2c(c1)Nc1ccccc1S2", "outcome": "inactive"},
      {"smiles": "C/C(=N\\NC(=O)c1ccccc1F)c1ccc2c(c1)Nc1ccccc1S2", "outcome": "inactive"},
      {"smiles": "N#CC1=C(S)N(c2ccccc2)C2(CCCCC2)NC1=O", "outcome": "inactive"},
      {"smiles": "CC1(C)O[C@@H]2[C@H](O1)[C@@H](COS(=O)(=O)O)O[C@H]2n1c(=S)[nH]c2c(=O)[nH]c(N)nc21", "outcome": "inactive"},
      {"smiles": "Cc1c(N(C)C)nc2ccccc2c1N", "outcome": "inactive"},
      {"smiles": "O=C(O)CC1SC(=Nc2ccc(O)cc2)NC1=O", "note": "(configuration not stated)", "outcome": "inactive"},
      {"smiles": "COc1cc(/C=N/NC2=NCCCCC2)ccc1O", "outcome": "inactive"},
      {"smiles": "S=c1[nH]nc(Nc2ccccc2Cl)s1", "outcome": "inactive"},
      {"smiles": "O=C1NC(=NCc2ccccc2)S/C1=C/c1ccc(O)cc1", "outcome": "inactive"},
      {"smiles": "COc1cc(/C=C2\\SC(=Nc3ccc(Cl)c(C(=O)O)c3)NC2=O)c(Br)c(Br)c1O", "outcome": "inactive"},
      {"smiles": "O=C1NC(=S)S/C1=C\\C=C\\c1ccc([N+](=O)[O-])o1", "outcome": "inactive"},
      {"smiles": "Cc1cc(/C=C2\\SC(=S)NC2=O)c(C)[nH]1", "outcome": "inactive"},
      {"smiles": "CCOC(=O)C1CCN(Cc2cccc(Oc3ccccc3)c2)CC1", "outcome": "inactive"},
      {"smiles": "COc1cc(/C=N/NC(=O)c2cn(-c3cccc(C)n3)cn2)ccc1O", "outcome": "inactive"}
    ]}
  ]
}
